Assay results taken from PubChem BioAssay (NCI).
The panel holds about 79,000 compounds, 15% with a hit somewhere; the sample as a whole holds those more often. A number with no mark means an inactive call. Activity calls are given as the source filed them. Rule as the data show it: active = growth inhibition above about 70%; inactive = the rest.

Experiments:
[1] = NCI Yeast Anticancer Drug Screen. Data for the wt1 strain (AID 149);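 also: 0% = growth of vehicle-treated wt1 cultures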; conditions: S. cerevisiae wt1 strain (SPY 50644) growth inhibition, hits give high values
Method in brief: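 Each compound is tested on wt1 yeast and the loss of growth versus vehicle gives the inhibition value.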

[2] = NCI Yeast Anticancer Drug Screen. Data for the rad50EPP+ strain (AID 151);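 also: 0% = growth of vehicle-treated control cultures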; conditions: S. cerevisiae rad50 mutant strain, hits give high values
Method in brief: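 One strain with a rad50 alteration (rad50EPP+) was compound-treated, its growth then compared to that of vehicle controls.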

[3] = NCI Yeast Anticancer Drug Screen. Data for the mgt1 strain (AID 153); conditions: S. cerevisiae mgt1 mutant growth inhibition, hits give high values
Method in brief: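 After exposure of the mgt1 yeast mutant to compound, growth was measured and reported as inhibition compared with vehicle controls.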

[4] = NCI Yeast Anticancer Drug Screen. Data for the rad50 strain (AID 155);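 also: 0% = growth of vehicle-only cultures of the same strain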; conditions: S. cerevisiae rad50 strain growth inhibition, hits give high values
Method in brief: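 Vehicle-treated cultures provide the reference for the growth inhibition reported for compound-exposed, repair-deficient yeast.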

[5] = NCI Yeast Anticancer Drug Screen. Data for the mec2-1 strain (AID 157); conditions: S. cerevisiae mec2-1 strain, hits give high values
Method in brief: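 Test agents were screened against the mec2-1 yeast strain, with defined DNA repair or cell cycle alteration. Growth was scored as inhibition against vehicle-only controls.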

[6] = NCI Yeast Anticancer Drug Screen. Data for the rad14 strain (AID 159);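 also: 0% = growth of vehicle-treated control cultures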; conditions: S. cerevisiae rad14 strain growth inhibition, hits give high values
Method in brief: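 Inhibition of growth is reported for a repair-deficient yeast mutant following compound treatment, calculated relative to cultures that received vehicle.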

[7] = NCI Yeast Anticancer Drug Screen. Data for the sgs1 mgt1 strain (AID 161);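 also: 0% = growth of cultures given vehicle only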; conditions: S. cerevisiae sgs1 mgt1 strain, hits give high values
Method in brief: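 Read-out: growth inhibition vs vehicle controls. Cells: mutant yeast strain deficient in DNA damage repair.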

[8] = NCI Yeast Anticancer Drug Screen. Data for the CLN2oe strain (AID 163);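 also: 0% = growth of vehicle-only control cultures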; conditions: S. cerevisiae CLN2oe strain, hits give high values
Method in brief: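 Here, growth inhibition in a cell-cycle-altered yeast strain after compound exposure was quantified against vehicle control growth.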

[9] = NCI Yeast Anticancer Drug Screen. Data for the cln2 rad14 strain (AID 165);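 also: 0% = growth equal to vehicle treated cultures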; conditions: S. cerevisiae cln2 rad14 strain, hits give high values
Method in brief: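 Growth of compound-exposed yeast (cln2 rad14 genotype) measured and expressed as inhibition relative to vehicle.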

[10] = NCI Yeast Anticancer Drug Screen. Data for the bub3 strain (AID 167); conditions: S. cerevisiae bub3 mutant strain, hits give high values
Method in brief: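 Mutant yeast screening strain plus compound; vehicle-treated cultures serve as the 0% inhibition reference.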

[11] = NCI Yeast Anticancer Drug Screen. Data for the wt2 strain (AID 169); conditions: S. cerevisiae wt2 strain growth inhibition, hits give high values
Method in brief: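 Genetically defined yeast strains from a DNA-repair/cell-cycle panel were used. Compound-exposed yeast growth was measured, and the inhibition was calculated relative to vehicle treatment.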

[12] = NCI Yeast Anticancer Drug Screen. Data for the mlh1 strain (AID 171);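 also: 0% = growth of vehicle-treated control cultures of the same strain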; conditions: S. cerevisiae mlh1 strain growth inhibition, hits give high values
Method in brief: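 Here the genetically defined yeast mutant is grown with each compound, and the extent to which its growth falls below that of vehicle-exposed cells is reported.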

[13] = NCI Yeast Anticancer Drug Screen. Data for the sgs1 strain (AID 173);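 also: 0% = growth of vehicle-only control cultures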; conditions: S. cerevisiae sgs1 mutant, hits give high values
Method in brief: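 Relative growth inhibition, referenced to vehicle, was determined in a yeast strain with a defined alteration affecting DNA damage repair or cell cycle control after compound exposure.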

[14] = NCI Yeast Anticancer Drug Screen. Data for the mlh1 rad18 strain (AID 175); conditions: S. cerevisiae mlh1 rad18 strain growth inhibition, hits give high values
Method in brief: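 In this whole-cell yeast screen, a strain with altered DNA damage repair is challenged with compound, and its growth is measured against matched vehicle-treated controls.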

[15] = NCI Yeast Anticancer Drug Screen. Data for the rad18 strain (AID 177); conditions: S. cerevisiae rad18 mutant growth inhibition, hits give high values
Method in brief: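 Screen uses a yeast strain with a defined lesion in DNA damage repair; compound effect is read as loss of growth compared to untreated vehicle cultures.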

[16] = at 5.0 µM (retest, dose inferred, filed as 0.5)
[17] = at 50.0 µM (retest, dose inferred, filed as 5.0)

With Cc1cc(C)c(N2C(=O)CC(Sc3ccccc3N)C2=O)c(C)c1 (stereo not drawn) the growth inhibition ([1]; at 1.2 µM) was -53%, the growth inhibition ([1]; at 3.7 µM) was -52% and the growth inhibition ([1]; at 11.0 µM) was -58%. The growth inhibition ([1]; at 33.0 µM) was -62%, the growth inhibition ([1]; at 100.0 µM) was -45% and the growth inhibition ([2]; at 1.2 µM) was -15%. For the same compound, the growth inhibition ([2]; at 3.7 µM) was -13%, the growth inhibition ([2]; at 11.0 µM) was -16% and the growth inhibition ([2]; at 33.0 µM) was -11%. It also gave a growth inhibition ([2]; at 100.0 µM) of 1%, a growth inhibition ([3]; at 1.2 µM) of -57% and a growth inhibition ([3]; at 3.7 µM) of -57%. For the same compound, the growth inhibition ([3]; at 11.0 µM) was -57%, the growth inhibition ([3]; at 33.0 µM) was -38% and the growth inhibition ([3]; at 100.0 µM) was -21%. It also gave a growth inhibition ([4]; at 1.2 µM) of -34%, a growth inhibition ([4]; at 3.7 µM) of -30% and a growth inhibition [4, 16] of 37%. It also gave a growth inhibition ([4]; at 11.0 µM) of -33%, a growth inhibition ([4]; at 33.0 µM) of -42% and a growth inhibition [4, 17] of 41%. It also gave a growth inhibition ([4]; at 50.0 µM) of 30.1%, a growth inhibition ([4]; at 100.0 µM) of -27% and a growth inhibition ([5]; at 1.2 µM) of -42%. The growth inhibition ([5]; at 3.7 µM) was -44%, the growth inhibition [5, 16] was 45% and the growth inhibition ([5]; at 11.0 µM) was -45%. For the same compound, the growth inhibition ([5]; at 33.0 µM) was -36%, the growth inhibition [5, 17] was 48% and the growth inhibition ([5]; at 50.0 µM) was 48.5%. The growth inhibition ([5]; at 100.0 µM) was -24%, the growth inhibition ([6]; at 1.2 µM) was -59% and the growth inhibition ([6]; at 3.7 µM) was -53%. For the same compound, the growth inhibition ([6]; at 11.0 µM) was -53%, the growth inhibition ([6]; at 33.0 µM) was -56% and the growth inhibition ([6]; at 100.0 µM) was -45%. For the same compound, the growth inhibition [7, 16] was 0%, the growth inhibition [7, 17] was 91% (active) and the growth inhibition ([7]; at 50.0 µM) was 42.9%. It also gave a growth inhibition ([8]; at 1.2 µM) of -16%, a growth inhibition ([8]; at 3.7 µM) of -11% and a growth inhibition ([8]; at 11.0 µM) of -2%. The growth inhibition ([8]; at 33.0 µM) was 14%, the growth inhibition ([8]; at 100.0 µM) was -2% and the growth inhibition [9, 16] was 34%. The growth inhibition [9, 17] was 76% (active), the growth inhibition ([9]; at 50.0 µM) was 6.4% and the growth inhibition ([10]; at 1.2 µM) was -48%. The growth inhibition ([10]; at 3.7 µM) was -43%, the growth inhibition [10, 16] was -26% and the growth inhibition ([10]; at 11.0 µM) was -51%. The growth inhibition ([10]; at 33.0 µM) was -48%, the growth inhibition [10, 17] was 91% (active) and the growth inhibition ([10]; at 50.0 µM) was 51.6%. For the same compound, the growth inhibition ([10]; at 100.0 µM) was -51%, the growth inhibition ([11]; at 1.2 µM) was -14% and the growth inhibition ([11]; at 3.7 µM) was -19%. It also gave a growth inhibition ([11]; at 11.0 µM) of -1%, a growth inhibition ([11]; at 33.0 µM) of -8% and a growth inhibition ([11]; at 100.0 µM) of 19%. The growth inhibition ([12]; at 1.2 µM) was -33%, the growth inhibition ([12]; at 3.7 µM) was -27% and the growth inhibition ([12]; at 11.0 µM) was -27%. The growth inhibition ([12]; at 33.0 µM) was -23%, the growth inhibition ([12]; at 100.0 µM) was 1% and the growth inhibition ([13]; at 1.2 µM) was -37%. It also gave a growth inhibition ([13]; at 3.7 µM) of -41%, a growth inhibition ([13]; at 11.0 µM) of -34% and a growth inhibition ([13]; at 33.0 µM) of -28%. It also gave a growth inhibition ([13]; at 100.0 µM) of -21%, a growth inhibition [14, 16] of 24% and a growth inhibition [14, 17] of 44%. For the same compound, the growth inhibition ([14]; at 50.0 µM) was 34.3%, the growth inhibition ([15]; at 1.2 µM) was -54% and the growth inhibition ([15]; at 3.7 µM) was -45%. The growth inhibition ([15]; at 11.0 µM) was -38%, the growth inhibition ([15]; at 33.0 µM) was -47% and the growth inhibition ([15]; at 100.0 µM) was -44%.
